Rows were chosen to be rich in hits. Some 1.4% of all compounds tested hit in one or more screens of this group.
LANA-H2A inh = blocks KSHV LANA binding to histone H2A/H2B | Q9QR71 | cell-free LANA-H2A/H2B peptide, fluorescence polarization | inhibition, % (test concentration not listed) | 320,000 tested, 0.6% active | AID 2629; in the data active = inhibition mostly above about 10%, no sharp cut-off; inactive = mostly below about 6.7%
LYPLA1 counter = counter-screen for PME1 inhibitors: inhibitors of human LYPLA1; O75608; recombinant LYPLA1, FP-Rh probe fluorescence polarization; inhibition, % at 5.9 µM; 320,000 tested, 0.16% active; AID 2174;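 active = inhibition above the mean of all tested compounds plus 3 SD, set per campaign, cut at about 14% in these data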;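 also: inhibitors block serine hydrolase probe labeling of LYPLA1 so polarization falls; 0% = enzyme with DMSO and 100% = wells lacking LYPLA1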
Target sequence (O75608 whole entry, looked up): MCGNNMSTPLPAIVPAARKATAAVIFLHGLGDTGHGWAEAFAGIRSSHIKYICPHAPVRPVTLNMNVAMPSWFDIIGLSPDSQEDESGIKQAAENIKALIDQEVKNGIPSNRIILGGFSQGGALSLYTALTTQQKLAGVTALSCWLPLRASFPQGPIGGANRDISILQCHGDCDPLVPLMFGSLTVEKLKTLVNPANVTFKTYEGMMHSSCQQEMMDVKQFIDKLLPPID
EBNA-1 inhibitor = blocks EBNA-1 binding to DNA; 300,000 tested, 0.34% active; EBNA-1 DNA binding, fluorescence polarization; inhibition, % at 14.8 µM; AID 1950; in the data active = inhibition above about 28%
ZTA DNA inh = ZTA (EBV) inhibition in EBNA-1 counter-screen. P03206. ZTA-DNA binding, fluorescence polarization. inhibition, % at 11 µM. 320,000 tested, 0.15% active; in the data active = inhibition above about 33%
LYPLA2 counter = LYPLA2 (human) inhibition in PME1 counter-screen. O95372. recombinant LYPLA2, FP-Rh probe fluorescence polarization. inhibition, % at 5.9 µM. 320,000 tested, 0.38% active;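 active = inhibition above the screen-wide mean plus 3 SD, limit set per campaign, cut at about 26% in these data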;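 also: 0% = LYPLA2 with DMSO and 100% = wells lacking LYPLA2 enzyme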
Target sequence (O95372 whole entry, looked up): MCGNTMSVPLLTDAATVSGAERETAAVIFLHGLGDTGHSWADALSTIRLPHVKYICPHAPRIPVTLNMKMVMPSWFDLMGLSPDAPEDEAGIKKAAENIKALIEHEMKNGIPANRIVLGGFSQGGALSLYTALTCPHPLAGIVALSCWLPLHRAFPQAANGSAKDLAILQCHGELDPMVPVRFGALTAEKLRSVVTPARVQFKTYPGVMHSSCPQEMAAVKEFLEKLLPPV
* marks the source's active call; other numbers are inactive results; x = no result shown; + = active, no number; ! = repeats disagree.

SMILES	LANA-H2A inh	LYPLA1 counter	EBNA-1 inhibitor	ZTA DNA inh	LYPLA2 counter
O=[N+]([O-])c1cccc(-c2ccc(CN3CCCCC3)o2)c1	-4	-1	1	-10	0
COC(=O)c1ccccc1NC(=O)NCc1ccncc1	35*	0	-2	-13	7
Cn1cnc(C(=O)N2CCc3ccccc3C2)c1C(=O)N1CCc2ccccc2C1	-5	x	x	x	x
Cc1cccc(NC(=O)CSc2nnc(-c3ccc(S(=O)(=O)N4CCCC4)cc3)o2)c1	-6	1	-3	-12	-1
C[C@H](CO)N1C[C@H](C)[C@@H](CN(C)Cc2ccc(Cl)c(Cl)c2)Oc2c(NS(=O)(=O)c3cccs3)cccc2C1=O	-2	x	x	x	x
COc1ccccc1-c1cc(C(=O)NCCN2CCOCC2)no1	16*	-2	-6	-6	-3
Cc1cc(NC(=O)CN2CCCC2c2nc3ccccc3s2)no1 (stereo unspecified)	15*	-1	2	10	0
CNc1nc(-c2c[nH]c3ccccc23)cs1	2	0	9	31	3
Cc1cccc(-n2ncc3c2CCCC3NC(=O)C2=CC(=O)CC(C)(C)O2)c1C (stereo unspecified)	-3	2	-3	7	4
COc1ccccc1N1CCN(/N=C/C(Cl)=C/c2ccccc2)CC1	-7	-1	7	-14	2
COc1cc(NC(=O)COc2ccccc2)c(OC)cc1NC(C)=O	14*	3	5	20	3
CCc1cc(C(=O)N2CCN(S(=O)(=O)c3ccccc3F)CC2)sc1C	+	1	x	-19	2
COc1ccc(OC)c(-c2nn(-c3ccccc3)cc2C(=O)N2CCc3ccccc3C2)c1	+	-2	x	-23	-8
Cc1ccc(S(=O)(=O)N2CCOCC2)cc1C(=O)OCC(=O)NC1CC1	15	-2	x	-2	-5
COc1ccc(C(=O)N2CCCC(O)C2)cc1OC1CCN(C(C)C)CC1 (stereo unspecified)	5	x	x	x	x
COc1ccc(C2C(C(=O)c3ccco3)=C(O)C(=O)N2CC2CCCO2)cc1OC (stereo unspecified)	19*	2	-5	-4	-1
COc1ccc(N2CC(C(=O)N[C@@H](CC(C)C)C(=O)NC3CCCC3)CC2=O)cc1 (stereo partly specified)	0	3	-1	2	10
CC1=CC(C#N)(C#N)C(C#N)(C#N)C(c2ccccc2)N1 (stereo unspecified)	14	42*	-16	9	44*
O=C(c1ccc(O)cc1)c1ccc(O)cc1O	12*	2	-7	-5	1
CN(CC(=O)N1CCCC1)S(=O)(=O)c1ccc2ccccc2c1	17*	3	0	-12	7
Cc1sc2nc(C3CC3)nc(N3CCN(C(=O)c4ccc(Cl)cc4)CC3)c2c1C	0	-3	-10	-4	-16
Cn1nc(C(C)(C)C)c(NC(=O)c2cccs2)c1C(C)(C)C	-7	4	3	-2	8
C#CCOCCOCCOCCNc1nc(N2CCN(C(=O)CCCCCCCCCCNC(=O)[C@H](CCCCN)n3cc(CCCC(=O)O)nn3)CC2)nc(N2CCN(C(=O)CCCCCCCCCCNC(=O)[C@H](CCCCN)n3cc(CCCC(=O)O)nn3)CC2)n1	-3	-3	5	-3	-1
Cc1ccsc1/C=C(\C(=O)c1ccc(OC(C)C)cc1)c1nc2ccccc2o1	11*	-7	4	-9	-10
O=C(COC(=O)C1CC2CCCC(C1)C2=O)NNC(=O)c1ccccc1F (stereo unspecified)	34*	2	-19	-14	4
SMILES	LANA-H2A inh	LYPLA1 counter	EBNA-1 inhibitor	ZTA DNA inh	LYPLA2 counter
O=C(COC(=O)c1cccnc1Cl)Nc1ccc(N2CCCCC2)cc1	+	4	x	4	0
COc1cc(/C=C2\SC(=Nc3cccnc3)NC2=O)cc(OC)c1OC	27*	-7	4	-23	-10
O=C(COc1ccccc1)NC1CCCCCCC1	8.9*	-1	10	-25	3
Cc1cc(NC(=O)c2ccc(-c3ccccc3[N+](=O)[O-])o2)no1	4	x	x	x	x
O=C(c1cc[n+]([O-])cc1)N1CCCC(N2CCN(c3cccc(C(F)(F)F)c3)CC2)C1 (stereo unspecified)	21*	4	-1	1	25
COCCN(C(=O)COC(=O)CCCOc1ccccc1)c1c(N)n(Cc2ccccc2)c(=O)[nH]c1=O	4	1	-6	-3	3
CC(C)CN1CCC(=O)N(CCN=[N+]=[N-])CC1	0	6	6	-1	13
Cc1ccc(S(=O)(=O)NC23CC4CC(CC(C4)C2)C3)cc1	-2	2	x	7	2
O=C(NCC1COc2ccccc2O1)c1cccc(S(=O)(=O)N2CCOCC2)c1 (stereo unspecified)	26*	0	x	5	1
COc1ccc(C(=O)NC(=S)Nc2ccccc2N2CCOCC2)cc1[N+](=O)[O-]	1	0	5	-13	12
CCc1ccc(-n2c(=O)c3c(C)c(C)sc3n(CC(=O)NCC3CCCO3)c2=O)cc1 (stereo unspecified)	0	-2	-6	-15	1
O=C(Nc1ccc(-n2cnnn2)cc1)C1CCCCC1	13*	3	-4	14	5
CCOC(=O)C1CCN(C(=O)c2sc3nc(-c4ccc(F)cc4)cn3c2C)CC1	137*	1	5	-2	5
CCN(CC(=O)Nc1c(F)cccc1F)C(=O)CCCc1nc2ccccc2c(=O)[nH]1	9.7*	2	10	-13	3
CC(C)N(C(=O)Cn1cnc2cc([N+](=O)[O-])ccc2c1=O)C(C)C	2	1	5	8	5
C/C(=N/NC(=O)c1ccncc1)c1cc2ccc(O)cc2oc1=O	87*	1	-6	-8	-1
N#Cc1c(NC(=O)c2cnccn2)sc2c1CCCC2	19*	8	-8	-17	2
COc1ccc(C(=O)N/N=C/c2sc3ccccc3c2O)cc1	+	-1	8	11	4
Cc1cc(C)cc(N(C(=O)Cc2cccs2)C(C(=O)NC2CCCCC2)c2ccccn2)c1 (stereo unspecified)	0	0	6	9	-2
COc1ccc(C(=O)Nc2nc(-c3ccccn3)cs2)cc1S(=O)(=O)N1CCOCC1	-1	x	x	x	x
CC(=O)Nc1ccc(S(=O)(=O)NC2CC(=O)N(c3ccc(C)cc3)C2)cc1 (stereo unspecified)	-7	-4	5	4	-5

Screening results from PubChem BioAssay.
